Bioassay records from PubChem.
SIRT5 inh: SIRT5 desuccinylase inhibitors, primary screen, biochemical, fluorescence imaging, single point, set 5 | 330,000 tested, 1.1% active | Purified SirT5, succinyl-peptide AMC, trypsin-coupled fluorescence | inhibition, % at 15 µM | NAD-dependent protein deacylase sirtuin-5, mitochondrial (Homo sapiens), Q9NXA8; in the data active = inhibition above about 15%; inconclusive = no clear call, values can overlap the other calls
Target sequence (Q9NXA8 whole entry, looked up): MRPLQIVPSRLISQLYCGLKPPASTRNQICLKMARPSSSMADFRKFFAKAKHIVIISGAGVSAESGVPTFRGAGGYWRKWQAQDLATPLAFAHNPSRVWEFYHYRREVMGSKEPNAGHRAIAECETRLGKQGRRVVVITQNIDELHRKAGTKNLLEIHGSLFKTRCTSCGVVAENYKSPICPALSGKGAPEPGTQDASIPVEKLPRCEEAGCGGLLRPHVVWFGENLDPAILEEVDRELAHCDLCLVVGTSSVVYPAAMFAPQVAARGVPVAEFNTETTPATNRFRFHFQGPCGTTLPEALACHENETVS
PAX8 inh HTS: inhibitors of PAX8-driven TPO luciferase reporter, primary screen, RMG-I cells, single concentration. SteadyGlo, 24 h. inhibition, % at 12.6 µM. 360,000 tested, 1.2% active. AID 652154, 2013;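 active = mean replicate inhibition at least 60% with every replicate also reaching 60%; inconclusive = only one of the two criteria is met; inactive = mean below 60% and not all replicates reaching 60%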;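 also: luciferase light reporting Pax8 driven TPO promoter activity; plate controls were median of neutral control wells for no effect and mitoxantrone controls for full effect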
PGC1a acetyl inh: inhibitors of PGC1a acetylation signal, primary screen, cell-based, U2OS, AlphaScreen, inhibitor mode; AlphaScreen anti-acetyl-lysine; with virally co-expressed GCN5 acetyltransferase; inhibition, % at 15.6 µM; 350,000 tested, 0.17% active; AID 651687, 2012;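 active = every replicate shows inhibition of at least 40%; inconclusive = mean inhibition at least 40% but some replicate below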;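 also: 0% = neutral control wells and 100% = positive control wells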
EWS-Fli block: EWS/Fli-driven NR0B1 reporter inhibitors, primary screen, A673 cells, NR0B1 luciferase, luminescence, MLPCN library | viability-normalised | inhibition, % at 12.6 µM | 350,000 tested, 0.67% active | AID 651661, 2012;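 active = mean inhibition of at least 50% after viability correction, with every replicate also passing that limit; inconclusive = mean reaches 50% but only one of two replicates passes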;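 also: firefly luciferase signal divided by Alamar Blue viability fluorescence both relative to DMSO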
rRNA inh HTS: reduced GFP signal of wild-type E. coli, primary screen, bacterial rRNA inhibitor project, GFP/RFP fluorescence, OD600, single point; E. coli WT GFP vs humanized-ribosome RFP mutants, 24 h; stronger effect = lower value; DMSO median 0, no signal -100; GFP signal change (wild-type ribosome), % (concentration not given with the values); 350,000 tested, 1.6% active; AID 720706, 2013;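 active = significant combined selectivity score with lowered wild-type GFP, culture density cut under 30%, mutant RFP and density less affected; inactive = any of these conditions unmet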
LGR2 inh: inhibitors of bursicon-induced LGR2 CRE-luciferase signal, primary screen, cell-based, HEK293, CRE-luciferase reporter, bursicon stimulation; Drosophila bursicon receptor LGR2 (rickets); bursicon-stimulated, 4 h; inhibition, % at 9.99 µM; 380,000 tested, 0.35% active; AID 720647, 2013;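 active = drop in luminescence signal, shown as inhibition above about 50% in the replicate tests, limit read from the data, passing the limit was not always enough; inconclusive = probably only some replicates passing the limit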;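 also: agonist challenge used bursicon conditioned medium at about half maximal strength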
DNA binding: DNA binders by acridine orange displacement, dose response, counter-screen for EWS/Fli inhibitor project, biochemical, fluorescence polarization, cherry-pick; shares compounds with EWS-Fli block; salmon sperm DNA acridine orange fluorescence polarization; AC35, µM (top dose mostly 68 µM), inactives show at the top dose activity change, negative = DNA binding; 640 tested, 2% active;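 active = fitted curve reaches a 35% signal fall AC35 below twice the sample's top valid tested dose, actives reach about 48 µM in these data; inactive = the rest, including activity in the rising direction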;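 also: lower polarization ratio signals compound binding to DNA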
The depositor's hits bear a star. Most compounds without a hit are left out; they make up all but 3.4% or so of the library.

For O=C(c1cccc(F)c1)N1CC[C@@H]2[C@@H](CO)Nc3ccc(-c4ccccc4)cc3[C@@H]21 the results were SIRT5 inh 2.6, PGC1a acetyl inh -3.2, EWS-Fli block 0.4, rRNA inh HTS -11.2 and LGR2 inh -3.8.
Screening O=C(O)c1ccccc1C(=O)Nc1ccc(Oc2ccc3ccccc3c2)cc1 returned SIRT5 inh 4.4, PAX8 inh HTS -45.8, PGC1a acetyl inh -0.1, EWS-Fli block 57.7*, rRNA inh HTS -59.2, LGR2 inh -80.7 and DNA binding 0.5%.
Screening C[C@@H]1CN([C@@H](C)CO)C(=O)c2cccc(N(C)C)c2O[C@@H]1CN(C)Cc1ccc(C(=O)Nc2ccccc2N)cc1 returned SIRT5 inh 5.2, PAX8 inh HTS 36.6, PGC1a acetyl inh -9.7, EWS-Fli block 53.8* and DNA binding -12.5%.
For O=c1[nH]c(/C=C2\C=Nc3ccccc32)c(O)n1Cc1ccccc1F the results were SIRT5 inh 7.2, PAX8 inh HTS 54.7, PGC1a acetyl inh -21.3, EWS-Fli block 63.2*, rRNA inh HTS -8.6, LGR2 inh 9.9 and DNA binding 8.2%.
Screening C[C@@H]1CN([C@@H](C)CO)C(=O)Cc2cc(NS(=O)(=O)c3cn(C)cn3)ccc2O[C@H]1CN(C)C(=O)Nc1ccc(C(F)(F)F)cc1 returned SIRT5 inh 6.8, PGC1a acetyl inh 0.4, EWS-Fli block 0.2, rRNA inh HTS 5.0 and LGR2 inh -4.5.
Screening C[C@H](CO)N1C[C@H](C)[C@@H](CN(C)S(C)(=O)=O)Oc2ccc(NC(=O)Nc3ccc(C(F)(F)F)cc3)cc2CC1=O returned PAX8 inh HTS 9.3, PGC1a acetyl inh 4.7, rRNA inh HTS -0.6 and LGR2 inh -7.9.
`COc1ccc(/C=C2/NC(=O)N(CC(=O)Nc3cccc(C)c3)C2=O)cc1O` gave SIRT5 inh -1.5, PAX8 inh HTS 8.2, PGC1a acetyl inh 17.6, EWS-Fli block 62.3*, rRNA inh HTS 5.3, LGR2 inh -14.2 and DNA binding -6.3%.
Screening CCCCNC(=O)c1onc(CSc2cc(C)cc(C)c2)c1C(=O)NCCCC returned SIRT5 inh 1.9, PAX8 inh HTS 13.1, PGC1a acetyl inh -0.5, EWS-Fli block 22.0, rRNA inh HTS 9.2 and LGR2 inh 13.9.
Cc1cccc(/C=C(\c2nc3ccccc3[nH]2)S(=O)(=O)c2ccccc2)c1 was read as SIRT5 inh -0.3, PAX8 inh HTS 105.5*, PGC1a acetyl inh 8.4, EWS-Fli block 71.4*, rRNA inh HTS 8.6, LGR2 inh inconclusive and DNA binding 4.5%.
O=C(c1ccc2c(c1)OCO2)N1CCCCN2[C@H](CO)[C@@H](c3ccc(-c4ccccc4)cc3)[C@@H]2C1 was read as SIRT5 inh 4.5, PAX8 inh HTS -8.9, PGC1a acetyl inh -8.2, rRNA inh HTS -57.5 and LGR2 inh 14.0.
CO[C@H]1CN(C)C(=O)c2cc(NC(=O)NC(C)C)ccc2OC[C@H](C)N(Cc2ccc(-c3ccccn3)cc2)C[C@@H]1C was read as SIRT5 inh 8.3, PGC1a acetyl inh inconclusive, EWS-Fli block 51.5*, rRNA inh HTS -0.6, LGR2 inh 47.2 and DNA binding 11.6%.
Cc1cc(C)c(S(=O)(=O)ON2C(=O)c3ccccc3C2=O)cc1C was read as PGC1a acetyl inh -13.0 and LGR2 inh -1.6.
CC(C)c1ccc(OCc2cccc(C(=O)N/N=C/c3cccnc3)c2)cc1 was read as SIRT5 inh -3.6, PAX8 inh HTS 29.6, PGC1a acetyl inh 3.2, EWS-Fli block 80.5*, rRNA inh HTS -15.8, LGR2 inh 45.4 and DNA binding -4.1%.
